Screening results (PubChem)
This excerpt belongs to a sample that is enriched for hits.
LmPK inhibitor – LmPK (Leishmania mexicana) enzyme inhibition | Q27686 | purified LmPK, Kinase-Glo ATP luminescence, 1 h | Potency, µM (series often up to 57.5 µM), without a hit: at the top dose activity change, negative = inhibition, usual class: inhibitors | 0.37% of 290,000 active | AID 1721; further: potency means the concentration at half of the fitted maximal effect; on the % scale 0 is the no-effect control and ±100 the full control effect
Target sequence (Q27686 whole entry, looked up): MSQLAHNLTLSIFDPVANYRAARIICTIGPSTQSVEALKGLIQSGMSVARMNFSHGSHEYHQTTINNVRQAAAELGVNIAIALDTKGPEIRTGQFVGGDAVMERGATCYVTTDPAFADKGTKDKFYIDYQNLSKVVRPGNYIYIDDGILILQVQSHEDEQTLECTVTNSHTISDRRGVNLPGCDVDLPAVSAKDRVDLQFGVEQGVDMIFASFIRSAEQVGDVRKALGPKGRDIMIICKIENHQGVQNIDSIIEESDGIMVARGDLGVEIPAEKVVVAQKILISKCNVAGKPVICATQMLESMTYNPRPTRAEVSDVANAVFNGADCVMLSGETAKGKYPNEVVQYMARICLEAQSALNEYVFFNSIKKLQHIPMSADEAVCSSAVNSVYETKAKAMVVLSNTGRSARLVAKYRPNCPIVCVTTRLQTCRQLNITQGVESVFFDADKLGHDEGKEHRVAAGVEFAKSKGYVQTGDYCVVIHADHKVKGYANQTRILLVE
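Screened at intermediate enzyme activity to detect both inhibitors and activators: LmPK at 0.1 nM, with a 0.5 nM enzyme column as activation reference. PEP 0.5 mM, ADP 0.1 mM; ATP detected by luminescence after 1 h.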
CHX counter – counter-screen for Shiga toxin inhibitors: cycloheximide protein synthesis inhibition; max response, %; cell reporter, cycloheximide protein synthesis inhibition counterscreen; 12% of 300,000 active; in the data active means max response mostly above about 13%, no sharp cut-off; inactive means mostly below about 14%; further: read at 38.3 µM for the half of the compounds with a filed dose; 0% is about no effect
Sm TGR inh – inhibitors of Schistosoma mansoni thioredoxin glutathione reductase; Q962Y6; purified TGR, DTNB reduction, TNB absorbance 405 nm; Potency, µM (titrated, usually from 114 µM), for inactives: at the top dose activity change, negative = inhibition, actives largely listed as inhibitors; 3% of 360,000 active; AID 485364; further: potency means the concentration at half of the fitted maximal effect; on the % scale 0 is the no-effect control and ±100 the full control effect; nearly all actives have a fitted effect of over 60% in size
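Kinetic colorimetric format: TGR-catalysed, NADPH-driven DTNB reduction monitored via TNB absorbance. Enzyme dispensed at 20 nM; compound exposure 15 min at room temperature before reaction start.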
FBPA Giardia inh – blocks Giardia fructose-bisphosphate aldolase activity | A8B2U2 | purified Giardia FBPA | Potency, µM (doses to about 59.6 µM), without a hit: at the top dose activity, negative = inhibition, usual class: inhibitors | 0.71% of 290,000 active; further: potency means the concentration at half of the fitted maximal effect; on the % scale 0 is the no-effect control and ±100 the full control effect; nearly all actives have a fitted effect of over 55% in size
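40 nM FBPA preincubated 10 min at RT with compound (up to 57.5 uM final), then substrate plus GAPDH/TPI/NAD/arsenate coupling and diaphorase/resazurin added. Fluorescence read after 20 min at RT, 525/598 nm.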
Shiga inhibitor – inhibitors of Shiga toxin in Vero cells; inhibition, % at 38.7 µM; 9.2% of 290,000 active; Vero cells, Shiga toxin protein synthesis inhibition reporter; AID 2315; in the data active means inhibition mostly above about 28%, no sharp cut-off; inactive means mostly below about 43%; further: 0% is about no effect
Tb PYK inh – blocks Trypanosoma brucei pyruvate kinase. Q57TT1. TbPYK enzyme, Kinase-Glo Plus ATP luminescence, 45 min. Potency, µM (highest dose often 76.8 µM), without a hit: top-dose activity, negative = inhibition, usual class: inhibitors. 0.12% of 410,000 active; further: potency means the concentration at half of the fitted maximal effect; on the % scale 0 is the no-effect control and ±100 the full control effect; nearly all actives have a fitted effect of over 50% in size
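Assay buffer: 50 mM TEA pH 7.2, 100 mM KCl, 10 mM MgCl2, 0.05% BSA, 0.01% Tween-20. Pyruvate kinase from T. brucei plus substrate met compound, then ADP (130 uM final). Luminescence was read post 45 min RT.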
Starred values were filed as active, the others as inactive; ? = inconclusive; nt = not tested or not shown; + = active, no number; [ ] = dose if it differs, or a comment. Unless noted, the call rests on the fitted dose curve; in most records, active means well fitted curve in the direction sought with a large enough effect; inconclusive means small, poorly fitted or top-dose-only effect, or another doubt; inactive means no such curve, though single readings can be large; an effect the other way counts as inactive or inconclusive.

SMILES	LmPK inhibitor	CHX counter	Sm TGR inh	FBPA Giardia inh	Shiga inhibitor	Tb PYK inh
CC(/C=C/c1ccc(Cl)o1)=C\C(=O)O	-11%	1	8.9µM*	3%	26	-6%
Clc1ccccc1COc1ccccc1-c1nnco1	1%	-3	-5%	1%	-10	1%
Cc1ccc(C)c(NC(=O)CN2C(=O)c3cccc4cccc2c34)c1	nt	nt	-2%	nt	nt	0%
O=C(CCc1ccccc1)NCC1OCCc2ccccc21 (configuration not stated)	3%	11	-20%	1%	17	-15%
CC(=O)c1ccc(NC(=O)Nc2cccnc2)cc1	-7%	28*	6%	nt	23	-1%
CCOC(=O)c1sc(NC(=O)C(C)(C)C)cc1C	1%	28*	-2%	-3%	+	3%
Cn1nnnc1SCc1nc2ccccc2[nH]1	-2%	34*	-2%	0%	62	2%
CN1[C@H]2CC(OC(=O)[C@H](CO)c3ccccc3)C[C@H]1[C@H]1O[C@H]12 (some centres not stated)	nt	nt	nt	nt	nt	3%
Cc1ccc(C(C(=O)NCC2CCCO2)N(C(=O)c2snc(C(N)=O)c2N)c2ccc(F)cc2)o1 (configuration not stated)	0%	1	10%	-1%	-7	0%
Cc1cc2c(s1)c1cnn(Cc3ccc(F)c(F)c3F)c(=O)c1n2C	nt	10	nt	nt	20	nt
COc1ccc(NC(=O)CSc2nccn2Cc2ccco2)cc1	-2%	56*	-14%	nt	124*	2%
CC1CN(C(=O)/C=C/c2ccccc2[N+](=O)[O-])CC(C)O1 (configuration not stated)	-1%	1	nt	0%	-7	-5%
Nc1nnc2cc(F)ccc2n1	nt	nt	nt	nt	nt	-1%
Cc1ccc(NC(=O)c2ccccc2F)nc1	?	43*	0%	2%	66*	0%
COc1ccc(C(=O)NCCC2=CCCCC2)cc1[N+](=O)[O-]	0%	24*	-4%	-2%	41*	-2%
C/C(CCN1CCc2nc(-c3ccccc3)c(-c3ccccc3)cc2C1)=N\O[C@@H](C)c1cn([C@H](CO)Cc2ccccc2)nn1	3%	-2	-19%	-3%[12.9 µM]	-10	nt
Cn1cc(Br)c(C(=O)Nc2nccs2)n1	-1%	27*	22%	-11%	43*	-17%
COc1nc(Nc2ccccc2)nc(OC)n1	nt	nt	nt	nt	nt	-6%
Cc1ccc(NC(=O)c2sc(C)nc2C)c(C)c1	1%	17*	-6%	-6%	36*	4%
O=C(NC(=S)NCc1ccco1)c1ccc(Br)cc1	7%	19	50µM*	?	24	-10%
O=C1N/C(=C/c2ccco2)C(=O)N1Cc1ccccc1F	1%	-3	56µM*	-2%	-5	?
CC(C)C[C@@H](CC(=O)N[C@@H](CCC(=O)O)CC(=O)O)NC(=O)[C@@H]1CCCC[C@H]1NC(=O)C[C@H](CCCN)NC(=O)C[C@H](Cc1c[nH]c2ccccc12)NC(=O)[C@@H]1CCCC[C@H]1N	nt	nt	nt	-19%	nt	nt
O=C(c1cc2ccccc2o1)c1nc2c(n1O)CCCCC2	-1%	47*	-2%	-7%	83*	-3%
CC1(C)CC(=O)C2=C(C1)NC(SCC(=O)Nc1ccccc1)=C(C#N)C21CCCCC1	4%	-1	20%[11.4 µM]	-9%	-22	-9%
CNc1ccc(/C=C(\C#N)c2ccccn2)cc1[N+](=O)[O-]	-7%	45*	2%	-2%	69*	1%
SMILES	LmPK inhibitor	CHX counter	Sm TGR inh	FBPA Giardia inh	Shiga inhibitor	Tb PYK inh
COc1ccc(-n2nc([N+](=O)[O-])c(=NCCCN3CCCC3=O)n2O)cc1	3%	17	4%	-5%	21	-2%
COc1ccc(-c2nc(C)c(CCNC(=O)C(=O)Nc3ccccc3F)s2)cc1	nt	nt	1%	nt	nt	-9%
CCCCCCOc1ccc(-c2nc3ccc(Br)cc3c(=O)o2)cc1	nt	nt	-4%	nt	nt	1%
CN(C(=O)CSc1nnc(Cc2cccs2)n1C1CC1)C1CCS(=O)(=O)C1 (configuration not stated)	nt	nt	-10%	nt	nt	5%
O=[N+]([O-])c1nn(-c2ccc3c(c2)OCCO3)n(O)c1=NC1CCCC1	-3%	32*	9%	-3%	42*	-5%
CCOc1ccc(OCc2ccc(C(=O)NC(C)(C)C)o2)cc1	-8%	12	24%	5%	37*	0%
CCOC(=O)/C(C#N)=C\c1ccc2c(c1)OCO2	nt	nt	nt	nt	nt	-6%
Cc1c(CC(=O)NC(C)C)c(=O)oc2cc3c(cc12)CCC(C)(C)O3	-5%	35*	3%	-7%	54*	-4%
COc1ccc(NC(=O)C2CCCO2)cc1OC (configuration not stated)	2%	-2	-24%	-4%	-8	0%
COc1ccc(N(CC(C)C)S(=O)(=O)c2nnc(NC(=O)c3cccs3)s2)cc1	nt	nt	-10%	nt	nt	-2%
Cc1ccccc1-c1cncnc1Nc1ccccc1	nt	nt	nt	8%	nt	nt
N#Cc1c2n(c3c(=S)nc[nH]c13)CCCCC2	22µM*	-1	-2%	?	-15	?
Cc1ccc(O)c(N/C=C/C(=O)c2ccc(F)cc2)c1	0%	43*	-14%	0%	129*	-10%
CCc1ccccc1NC(=O)C(=O)NCC(c1cccnc1)N1CCN(c2ccccc2F)CC1 (configuration not stated)	nt	nt	-4%	nt	nt	-3%
Cc1ccc2[nH]c3c(N4CCCCCC4)ncnc3c2c1	6%	18*	2%	-5%	65*	nt
CCCn1c(-c2ccc(S(=O)(=O)N3CCOCC3)cc2)csc1=Nc1ccc(OCC)cc1	nt	nt	12%	nt	nt	-1%
Cc1cc(CN(C)C(=O)c2cc(COc3ccc4ncccc4c3)on2)on1	1%	6	32µM*	-2%	3	-1%
O=C(c1cc2cc(F)ccc2[nH]1)N1CCN(C(=O)c2ccco2)CC1	6%	8	40µM*	nt	-1	-10%
CCc1ccccc1NC(=S)NN	-4%	-1	3%	16µM*	-17	nt
CC(C)c1ccc(C2N=C(N)Nc3nc4ccccc4n32)cc1 (configuration not stated)	nt	nt	7%	nt	nt	-3%
O=C(NCc1ccc(F)cc1)c1ccc(CS(=O)(=O)Cc2ccccc2F)o1	2%	-2	40µM*	-2%	-10	2%
N#Cc1nc(-c2ccc(F)cc2)oc1NCCCn1ccnc1	-1%	39*	-19%	8%	42*	nt
